Measurements from PubChem BioAssay (EPA / NIEHS).
Records with an inconclusive call do not appear. Activity calls are given as the source filed them. How the source made its calls: active means hit-call score of the fitted dose curve at least 0.9, where 1 is the maximum; inconclusive means response in the unintended direction; inactive means score below 0.9.

Each compound was assayed against human RAR-related Orphan Receptor gamma (RORg), RORC (gene 6097) (UniProt P51449) (assay: ATG_RORg_TRANS: Attagene TRANS-FACTORIAL HepG2 Assay for human RAR-related Orphan Receptor gamma (RORg) (AID 2283011);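 on AC50: potency for induction of reporter transcripts above DMSO so activators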).
Sequence of human RAR-related Orphan Receptor gamma (RORg), RORC (gene 6097) (P51449 whole entry, looked up): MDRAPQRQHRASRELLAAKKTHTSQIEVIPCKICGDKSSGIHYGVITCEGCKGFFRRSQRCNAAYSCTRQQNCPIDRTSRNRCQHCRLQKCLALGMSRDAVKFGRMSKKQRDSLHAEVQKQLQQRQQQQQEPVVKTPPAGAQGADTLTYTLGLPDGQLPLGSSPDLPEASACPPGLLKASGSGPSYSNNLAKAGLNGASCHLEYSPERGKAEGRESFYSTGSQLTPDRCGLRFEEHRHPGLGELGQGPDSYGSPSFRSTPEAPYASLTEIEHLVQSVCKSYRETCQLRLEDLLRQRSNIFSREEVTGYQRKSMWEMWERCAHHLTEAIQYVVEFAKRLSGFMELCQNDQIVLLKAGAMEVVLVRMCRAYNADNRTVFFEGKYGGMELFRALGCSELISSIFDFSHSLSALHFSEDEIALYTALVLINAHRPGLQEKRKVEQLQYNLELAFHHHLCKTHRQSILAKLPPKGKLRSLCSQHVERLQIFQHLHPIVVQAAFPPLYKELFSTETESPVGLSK
Description: ATG_TRANS is a cell-based, multiplexed-readout assay that uses HepG2, a human liver cell line, with measurements taken at 24 hours after chemical dosing in a 24-well plate.ATG_RORg_TRANS is one of 30 assay component(s) measured or calculated from the ATG_TRANS assay. It is designed to make measurements of mRNA induction, a form of inducible reporter, as detected with fluorescence intensity signals by Reverse transcription polymerase chain reaction (RT-PCR) and Capillary electrophoresis technology.Data from the assay component ATG_RORg_TRANS was analyzed into 1 assay endpoint. This assay endpoint, ATG_RORg_TRANS, was analyzed in the positive analysis fitting direction relative to DMSO as the negative control and baseline of activity. Using a type of inducible reporter, measures of mRNA for gain-of-signal activity can be used to understand the reporter gene at the transcription factor-level as they relate to the gene RORC. Furthermore, this assay endpoint can be referred to as a primary readout, because this assay has produced multiple assay endpoints where this one serves a reporter gene function. To generalize the intended target to other relatable targets, this assay endpoint is annotated to the nuclear receptor intended target family, where the subfamily is orphan.
Human liver HepG2 cells are transiently transfected with multiple reporter transcription units (MRTUs) in 6-well plates using FuGene 6 reagent (Roche; 3 ml FuGene/1 mg DNA). The MRTU constructs are regulated by a cis-regulating element (promoter). […] A major difference between the CIS and TRANS system is that in CIS activities of endogenous TFs are measured, whereas the TRANS assay evaluates changes in activities of exogenous, chimeric NR-Gal4 proteins. […] At the end of 24 hour incubation, total RNA was isolated using TriZol reagent (Invitrogen). The isolated RNA is then reverse-transcribed using oligo(dT) primer and Mo-MLV reverse transcriptase (Invitrogen) with DNAse I (Ambion) treatment for 30 min. The one-tenth of the produced cDNA was amplified by PCR using Taq DNA polymerase (Invitrogen) and two reporter sequence-specific primers. The PCR products were fluorescently labeled by primer extension with 6-arboxyfluorescein (6-FAM) 5'-labeled reporter sequence-specific primer (2 min at 95 C, 20 s at 68 C and 10 min at 72 C) and these products were digested with 5U of HpaI (New England Biolabs) for 2h at 37 C. The fragments were purified using Qiaquick PCR columns (Qiagen), analyzed on an ABI 3130xL genetic analyzer (Applied Biosystems) with peak positions identified by using a set of X-rhodamine (ROX)-labeled MapMarker1000 molecular weight standards (BioVentures). The raw capillary electrophoresis data was processed using Attagraph software (Attagene).

Structure (SMILES)	AC50	outcome
CC(C)(C)C(=O)C=Cc1ccc(Cl)cc1	24.4 µM (active)	–
CC(C)c1ccc(C#N)cc1	–	inactive
Clc1nc2ccccc2s1	–	inactive
O=C1c2ccccc2C(=O)C1c1nc2ccccc2c(Br)c1O	–	inactive
OC1CCCC1	–	inactive
CCN(CC)c1ccc(C(=O)c2ccccc2C(=O)O)c(O)c1	–	inactive
Cc1ccc(C(C)(C)C)cc1	–	inactive
O=Cc1ccc(CO)o1	–	inactive
CC(=O)c1ccc[nH]1	–	inactive
O=CC1CC1	–	inactive
C=CCOCC(O)CCl (stereo not given)	–	inactive
NC(=O)N=NC(N)=O	–	inactive
CNC(=S)N(C)C	–	inactive
C1=Cc2ccccc2C1	–	inactive
Cc1c(C)c([N+](=O)[O-])c(C(C)(C)C)c([N+](=O)[O-])c1C	–	inactive
O=C1C=CC(=O)O1	–	inactive
CCCCCCCCCCCCCCCCCC#N	–	inactive
Cc1ccc(N)c([N+](=O)[O-])c1	–	inactive
CC(C)=CCC/C(C)=C\C#N	–	inactive
C[Si](C)(C)O[Si](O)(O)O	–	inactive

Structure (SMILES)	AC50	outcome
CCCOCCOCCOCCO	–	inactive
O=C1CCCC1	–	inactive
O=C1OC(=O)c2cc(Oc3ccc4c(c3)C(=O)OC4=O)ccc21	–	inactive
O=C(C=Cc1ccccc1)OCc1ccccc1	–	inactive
C=C[Si](C)(C)O[Si](C)(C)C=C	–	inactive
O=C1CCCCCN1SSN1CCCCCC1=O	–	inactive
Cc1cc(=O)n(-c2ccccc2)n1C	–	inactive
O=S(=O)(O)c1ccccc1C=Cc1ccc(-c2ccc(C=Cc3ccccc3S(=O)(=O)O)cc2)cc1	–	inactive
CCCOC(=O)CCCCC(=O)OCCC	–	inactive
NC(=O)NNC(N)=O	–	inactive
C[C@]12CCC(=O)C=C1CC[C@@H]1[C@@H]2C(=O)C[C@@]2(C)[C@H]1CC[C@]2(O)C(=O)CO	–	inactive
CNC(=S)NN	–	inactive
CC(=O)OCC(=O)[C@@]12N=C(C)O[C@@H]1C[C@H]1[C@@H]3CCC4=CC(=O)C=C[C@]4(C)[C@H]3[C@@H](O)C[C@@]12C	–	inactive
COC(=O)c1ccccc1OC	–	inactive
CC(C)c1ccc(C=O)cc1	–	inactive
C=CCOc1c(Br)cc(Br)cc1Br	–	inactive
CN(C)c1ccc(C(=N)c2ccc(N(C)C)cc2)cc1	–	inactive
CC1=NN(c2cc(S(=O)(=O)O)ccc2Cl)C(=O)C1N=Nc1ccccc1 (stereo not given)	–	inactive
CC[C@H]1OC(=O)[C@H](C)[C@@H](O[C@H]2C[C@@](C)(OC)[C@@H](O)[C@H](C)O2)[C@H](C)[C@@H](O[C@@H]2O[C@H](C)C[C@H](N(C)C)[C@H]2O)[C@](C)(O)C[C@@H](C)C(=NOCOCCOC)[C@H](C)[C@@H](O)[C@]1(C)O	–	inactive
CCCCC/C=C\C/C=C\CCCCCCCC(=O)OC	–	inactive
